Tau fluor cs – counter-screen for tau fibril formation inhibitors; tau K18 P301L Alexa594 fluorescence, heparin fibrillization; 280,000 tested, 0.93% active; Potency, µM (titrated, usually from 57.7 µM), for the others: at the top dose activity change, negative = decrease; AID 1463; further: potency means the concentration at half of the fitted maximal effect; nearly all actives have a fitted effect of over 55% in size
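Human K18 P301L tau (15 uM unlabeled plus 0.24 uM Alexa 594-labeled, final) in 100 mM sodium acetate pH 7 was mixed with compound and 20 uM heparin and incubated 6 hr at 37 C.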
Tau fibril ThT – tau fibrillization inhibition (ThT binding) | P10636 | recombinant tau K18 P301L, heparin-induced fibrillization, ThT fluorescence | Potency, µM (highest dose often 57.4 µM), inactives show at the highest dose activity, negative = inhibition, usual class: inhibitors | 270,000 tested, 2.1% active | AID 1460; further: potency means the concentration at half of the fitted maximal effect; nearly all actives have a fitted effect of over 55% in size
Target sequence (P10636 561-689 P618L limits assumed): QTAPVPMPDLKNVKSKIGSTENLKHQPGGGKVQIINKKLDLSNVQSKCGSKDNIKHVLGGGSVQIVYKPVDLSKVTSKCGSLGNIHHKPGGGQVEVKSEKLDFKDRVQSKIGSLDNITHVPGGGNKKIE
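K18 P301L tau (15 uM + 0.24 uM Alexa 594-tagged), heparin 20 uM, NaOAc pH 7, 6 h 37 C; ThT 30 uM, 1 h RT, ex 450/em 510 nm.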
Tau fibril FP – inhibitors of human tau fibril formation; P10636; K18 P301L tau heparin fibrillization, Alexa594 FP, 6 h; Potency, µM (doses to about 57.7 µM), for inactives: top-dose activity, negative = inhibition, most hits filed as inhibitors; 280,000 tested, 0.39% active; further: potency means the concentration at half of the fitted maximal effect; nearly all actives have a fitted effect of over 55% in size
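Heparin (20 uM) drove fibril formation of recombinant tau K18 P301L, 15 uM unlabeled with 0.24 uM Alexa 594 label, for 6 hr at 37 C in 100 mM sodium acetate pH 7. Fluorescence polarization (555/632 nm) read 1 hr after 30 uM ThT.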
FBPA coupling cs – coupling enzyme interference in Giardia aldolase counter-screen; coupling enzyme system counterscreen, AmpLite Red fluorescence; activity change, negative = inhibition, % at 58.2 µM, hits read low; 290,000 tested, 0.67% active; AID 2472; in the data active means activity change below about -30%
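Compounds tested against the coupling enzymes alone at 57.5 uM final; readout was AmpLite Red fluorescence (525/598 nm) after 20 min at RT.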
* = called active by the depositor; [ ] = dose if it differs, or a comment. Sampled rows, rich in hits. Any-hit rate of the full collection: about 2.7%. Unless noted, the call rests on the fitted dose curve; in most records, active means well fitted curve in the direction sought with a large enough effect; inconclusive means small, poorly fitted or top-dose-only effect, or another doubt; inactive means no such curve, though single readings can be large; an effect the other way counts as inactive or inconclusive. On the % scale 0 is the no-effect control and ±100 the full control effect.

`COc1cc(C2NC(=O)c3c(sc4c3CCN(C)C4)N2)cc(OC)c1OC` (configuration not stated) gave Tau fluor cs 2%, Tau fibril ThT inconclusive and Tau fibril FP -3%.
`CC(C)[n+]1ccn(C2=C([O-])c3ccccc3C(=O)/C2=N\S(=O)(=O)c2ccccc2)c1` gave Tau fluor cs -10%, Tau fibril ThT inconclusive, Tau fibril FP -10% and FBPA coupling cs -44*.
For COc1ccc(C(=O)/C(C#N)=N/Nc2cccc([N+](=O)[O-])c2)cc1 the results were Tau fluor cs inconclusive, Tau fibril ThT 7.9µM*, Tau fibril FP 5% and FBPA coupling cs 6.
`CCN(CC)S(=O)(=O)c1ccc(NC(=O)C2c3ccccc3Oc3ccccc32)cc1` gave Tau fluor cs inconclusive, Tau fibril ThT -7%, Tau fibril FP 28µM* and FBPA coupling cs -1.
For N#Cc1c(Cl)nsc1NN the results were Tau fluor cs 2.5µM*[quencher], Tau fibril ThT 7.9µM*, Tau fibril FP inconclusive and FBPA coupling cs 0.
For NC(=S)Cc1nc(-c2ccc(Cl)cc2)cs1 the results were Tau fluor cs inconclusive, Tau fibril ThT 16µM*, Tau fibril FP inconclusive and FBPA coupling cs 1.
`O=C1S/C(=C\c2ccc(O)c([N+](=O)[O-])c2)C(=O)N1c1ccccc1Cl` gave Tau fluor cs inconclusive, Tau fibril ThT 6.3µM*, Tau fibril FP -5% and FBPA coupling cs 1.
Screening CN(C)c1ccc(NC(=O)c2ccc(Cn3cc([N+](=O)[O-])cn3)cc2)cc1 returned Tau fluor cs inconclusive, Tau fibril ThT 13µM*, Tau fibril FP 14% and FBPA coupling cs -6.
For O=C1C(Cl)=C(N2CCOCC2)C(=O)N1c1cccc(Cl)c1 the results were Tau fluor cs inconclusive, Tau fibril ThT 13µM*, Tau fibril FP 28µM* and FBPA coupling cs 5.
Screening CCn1c(C(=O)Nc2ccc(C)cc2C)cc2sc(Cl)cc21 returned Tau fluor cs -11%, Tau fibril ThT -9% and Tau fibril FP 2%.
Screening NC(=O)c1c(/N=C/c2cccs2)sc2c1CCCC2 returned Tau fluor cs -10%, Tau fibril ThT 2.2µM*, Tau fibril FP -6% and FBPA coupling cs 0.
For COc1ccc(Nc2cc(C(=O)NCc3ccccc3)c3ccccc3n2)c(OC)c1 the results were Tau fluor cs 7.9µM*[quencher], Tau fibril ThT inconclusive and Tau fibril FP inconclusive.
Screening O=C1N=C(O)CN1/N=C\c1ccc(-c2ccc([N+](=O)[O-])cc2)o1 returned Tau fluor cs -10%, Tau fibril ThT 14µM*, Tau fibril FP 3% and FBPA coupling cs 1.
Screening CC1=C(c2ccccc2)[N+](=O)C2(CCCC2)N1[O-] returned Tau fluor cs 4%, Tau fibril ThT -9%, Tau fibril FP -3% and FBPA coupling cs 4.
For Oc1ccc(-c2nc3ccccn3c2Nc2ccc3c(c2)OCCO3)cc1 the results were Tau fluor cs inconclusive, Tau fibril ThT inconclusive and Tau fibril FP 13%.
CC(C)c1cnc2c(c1SCC(=O)NC(C)(C)C)c(=O)n(C)c(=O)n2C was read as Tau fluor cs -1%, Tau fibril ThT 1% and Tau fibril FP 2%.
`Cc1ccc2c(CN3CCCc4ccccc43)cc(=O)oc2c1C` gave Tau fluor cs -20%, Tau fibril ThT inconclusive, Tau fibril FP -6% and FBPA coupling cs -53*.
For O=C(O)COc1ccc2c(c1)CCCC2 the results were Tau fluor cs -6%, Tau fibril ThT -1%, Tau fibril FP 1% and FBPA coupling cs 3.
For COc1cccc(CNC(=O)c2c3c(nc4ccccc24)C(=O)N(C2CCCCC2)C3)c1 the results were Tau fluor cs -5%, Tau fibril ThT -8% and Tau fibril FP -2%.
CCC(=O)c1c(O)cc(O)cc1O was read as Tau fluor cs -13%, Tau fibril ThT -10%, Tau fibril FP 2% and FBPA coupling cs -1.
For COc1cccc(-c2nc(SCC(=O)NCC3CCCO3)c(-c3ccc(Cl)cc3)[nH]2)c1 (configuration not stated) the results were Tau fluor cs 13µM*[quencher], Tau fibril ThT inconclusive and Tau fibril FP 9%.
Screening COc1ccc(/C=N\Nc2ccc([N+](=O)[O-])cc2[N+](=O)[O-])c(C(=O)O)c1OC returned Tau fluor cs -29%, Tau fibril ThT 14µM*, Tau fibril FP -7% and FBPA coupling cs 20.
CCN(C(=O)Cn1c(SCc2ccccc2F)nc2cccnc21)c1ccccc1 was read as Tau fluor cs 2%, Tau fibril ThT 3% and Tau fibril FP 2%.
Cc1ccc(-c2nnc(Nc3ccc(C(N)=O)cc3)c3ccccc23)cc1S(=O)(=O)N1CCCCC1 was read as Tau fluor cs inconclusive, Tau fibril ThT -7% and Tau fibril FP 28µM*.
Cc1cccc(NC(=O)CCOc2ccccc2)c1C was read as FBPA coupling cs -3.
`Cc1cnc(C(=O)OCC(=O)C23CC4CC(CC(C4)C2)C3)cn1` gave FBPA coupling cs -1.
For COc1cc(C(=O)Nc2nc3nc(-c4ccccc4)cc(=O)n3[nH]2)cc(OC)c1OC the results were Tau fluor cs -2%, Tau fibril ThT 1% and Tau fibril FP -8%.
`O=C1NC(=Nc2ccccc2)S/C1=C\C=C\c1ccco1` gave Tau fluor cs 0%, Tau fibril ThT 4%, Tau fibril FP 1% and FBPA coupling cs 3.
`Cc1nc2c(cc(Oc3ccc(S(=O)(=O)N4CCOCC4)cn3)c3ccsc32)s1` gave Tau fluor cs -18%, Tau fibril ThT 7%, Tau fibril FP 9% and FBPA coupling cs -40*.
COc1ccc(Nc2ccc(N3C(=O)CCCC3=O)cc2[N+](=O)[O-])cc1OC was read as Tau fluor cs -2%, Tau fibril ThT inconclusive, Tau fibril FP 0% and FBPA coupling cs 0.
For CC(C)NC1=C(Cl)C(=O)c2ccccc2C1=O the results were Tau fluor cs -28%, Tau fibril ThT 25µM*, Tau fibril FP inconclusive and FBPA coupling cs -42*.
Screening COc1ccc(N2CCN(C(=O)Cn3cnc4nc5c(cc4c3=O)CCCC5)CC2)cc1 returned Tau fluor cs -25%, Tau fibril ThT inconclusive and Tau fibril FP -9%.
`O=C(CNc1cccc2ccccc12)N/N=C/c1ccc[nH]1` gave Tau fluor cs -26%, Tau fibril ThT inconclusive, Tau fibril FP 19% and FBPA coupling cs 1.
Screening Cc1[nH]c2c(ccc3cccnc32)c1C returned Tau fluor cs -19%, Tau fibril ThT inconclusive, Tau fibril FP -1% and FBPA coupling cs -14.
`O=C1N/C(=C/c2ccc(N3CCOCC3)o2)C(=O)N1c1ccccc1` gave Tau fluor cs 3%, Tau fibril ThT inconclusive, Tau fibril FP -16% and FBPA coupling cs -8.

Screening data deposited in PubChem BioAssay by National Center for Advancing Translational Sciences (NCATS).
